Potency and affinity values are given separately.
Target: NAD-dependent protein deacylase sirtuin-5, mitochondrial (Homo sapiens) (UniProt Q9NXA8)
Test: blockers of sirtuin-5 peptide desuccinylation – biochemical, fluorescence imaging, cherry-pick, set 6, dose response (AID 720597);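 also: lower AMC signal can also come from blocking the trypsin step; 0% = median of neutral control wells and -100% = median of positive control wells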
Conditions: Purified SirT5, succinyl-peptide-AMC/trypsin fluorescence; series mostly up to 15 µM; activity change, negative = inhibition: at the top concentration;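 active = fitted half-maximal dose no more than twice the top valid tested dose, for compounds that lower signal; inconclusive = fit invalid, or curve flat with activity between -70 and -30; inactive = potency past limit, curve flat within ±30, or signal increasing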

NAD-dependent protein deacylase sirtuin-5, mitochondrial (Homo sapiens), sequence (Q9NXA8 whole entry, looked up): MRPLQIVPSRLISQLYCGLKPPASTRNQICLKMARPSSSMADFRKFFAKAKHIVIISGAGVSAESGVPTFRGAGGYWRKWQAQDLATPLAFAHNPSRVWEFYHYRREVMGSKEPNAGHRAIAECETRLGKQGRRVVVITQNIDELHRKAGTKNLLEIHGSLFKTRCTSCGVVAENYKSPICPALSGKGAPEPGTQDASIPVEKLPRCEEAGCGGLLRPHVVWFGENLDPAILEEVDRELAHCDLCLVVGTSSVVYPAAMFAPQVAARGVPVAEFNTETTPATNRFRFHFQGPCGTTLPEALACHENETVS

Activity change, negative = inhibition, inactive:
CC(C)(C)NC(=O)CSc1nnc(-c2ccco2)n1-c1ccccc1 -10.4% [at 16 µM], O=C(N[C@@H]1CC[C@H](CCNS(=O)(=O)c2ccccc2)O[C@H]1CO)c1cnccn1 7.21%, COc1ccc(S(=O)(=O)N(C)C[C@H]2OCCCC[C@H](C)Oc3ccc(NS(=O)(=O)c4ccc(C)cc4)cc3C(=O)N([C@@H](C)CO)C[C@H]2C)cc1 -15.3%, CC(C)[C@@H](C)NC(=O)N(C)C[C@@H]1OCc2ccccc2-c2c(n(C)c3ccccc23)C(=O)N([C@@H](C)CO)C[C@@H]1C -18.6%, Cc1noc(C)c1S(=O)(=O)N(C)C[C@@H]1Oc2ccc(NC(=O)Cn3cnnn3)cc2C(=O)N([C@@H](C)CO)C[C@@H]1C -12.8%, C[C@H](CO)N1C[C@H](C)[C@H](CN(C)C(=O)Nc2ccc(F)cc2)Oc2cc(/C=C/c3ccccc3)ccc2S1(=O)=O -26.4%, Cc1ccc(S(=O)(=O)N[C@@H]2CC[C@@H](CC(=O)N3CCN(c4ccccc4)CC3)O[C@@H]2CO)cc1 -8.28%, Cc1ccc(-c2ccc3c(c2)O[C@H](CN(C)Cc2cccnc2)[C@H](C)CN([C@H](C)CO)S3(=O)=O)cc1 1.72%, Cc1cccc(-c2ccc([C@@H]3[C@@H](CO)N4C(=O)CN(S(=O)(=O)c5cccc(F)c5)C[C@@H]34)cc2)c1 5.16%, COCC(=O)N1[C@H](C#N)[C@H](c2ccccc2-c2cccc(F)c2)[C@H]1CO 16%, CC(C)CC#Cc1ccc2c(c1)O[C@@H](CN(C)C(=O)NC1CCCC1)[C@H](C)CN([C@H](C)CO)S2(=O)=O -5.15%, O=C(NCC[C@H]1CC[C@@H](NS(=O)(=O)c2cccc(F)c2)[C@H](CO)O1)C1CCOCC1 14.3%, COc1ccc(S(=O)(=O)Nc2ccc3c(c2)C(=O)N([C@H](C)CO)C[C@@H](C)[C@H](CN(C)S(=O)(=O)c2ccccc2)OCCCC[C@H](C)O3)cc1 -24.8%, C[C@@H]1CCCCO[C@@H](CN(C)Cc2ccc(C(F)(F)F)cc2)[C@@H](C)CN([C@@H](C)CO)C(=O)c2cc(NS(=O)(=O)c3cccs3)ccc2O1 -24%, CC(C)CC#Cc1ccc2c(c1)O[C@H](CN(C)C(=O)C1CCCCC1)[C@@H](C)CN([C@H](C)CO)S2(=O)=O 9.78%, COc1cccc(CNC(=O)C[C@H]2CC[C@H]3[C@H](COc4ccc(NS(=O)(=O)c5ccccc5F)cc4C(=O)N3C)O2)c1 2.21%, COc1ccc(C#Cc2ccc3c(c2)[C@]2(C(=O)N3)[C@H](C(=O)N3CCN(c4ncccn4)CC3)[C@H]3C(=O)O[C@H](c4ccccc4)[C@H](c4ccccc4)N3[C@@H]2c2ccc(OCCO)cc2)cc1 11%, CC(C)NC(=O)Nc1ccc2c(c1)C(=O)N([C@H](C)CO)C[C@H](C)[C@H](CN(C)Cc1ccc(-c3ccccc3)cc1)O2 5.22%, CO[C@@H]1CN(C)C(=O)c2ccc(NC(=O)Nc3ccccc3)cc2OC[C@@H](C)N(C(C)=O)C[C@H]1C -32.1%, CCS(=O)(=O)N1CC(=O)N2[C@H](CO)[C@H](c3ccc(C4=CCCCC4)cc3)[C@@H]2C1 19.9%, Cn1cnc(S(=O)(=O)N[C@H]2CC[C@@H](CC(=O)Nc3ccccc3)O[C@@H]2CO)c1 17%, C[C@H](CO)N1C[C@H](C)[C@H](CN(C)S(=O)(=O)c2ccc(Cl)cc2)OCCCC[C@H](C)Oc2ccc(NS(=O)(=O)c3ccc(F)cc3)cc2C1=O -7.61%, O=C(C[C@@H]1C[C@H]2c3cc(NC(=O)c4ccc5c(c4)OCO5)ccc3O[C@H]2[C@H](CO)O1)NCc1ccc(Oc2ccccc2)cc1 -12.9%, C[C@H](CO)N1C[C@H](C)[C@@H](CN(C)S(=O)(=O)c2ccc(F)cc2)Oc2cc(C3=CCCCC3)ccc2S1(=O)=O -0.88%, C[C@H]1CN([C@@H](C)CO)S(=O)(=O)c2ccc(-c3cccc(F)c3)cc2O[C@H]1CN(C)S(=O)(=O)c1ccc(F)cc1 7.74%, CC(=O)N1CC(=O)N2[C@@H](CO)[C@H](c3ccc(-c4ccc(C(=O)N(C)C)cc4)cc3)[C@@H]2C1 -18.5%, C[C@H]1CN([C@@H](C)CO)S(=O)(=O)c2ccc(C#CC3CCCC3)cc2O[C@@H]1CN(C)C(=O)Nc1cc(F)ccc1F 21%, C[C@H]1CN([C@@H](C)CO)C(=O)c2cc(NC(=O)C3CCCCC3)ccc2O[C@@H]1CN(C)CC1CC1 -28.9%, C[C@@H]1CCCCO[C@@H](CN(C)C(=O)Cc2ccccc2)[C@@H](C)CN([C@@H](C)CO)C(=O)c2cc(NC(=O)Nc3ccc(F)cc3)ccc2O1 -29.6%, O=C(NCC[C@H]1CC[C@H](NS(=O)(=O)c2cccc(F)c2)[C@@H](CO)O1)C1CCOCC1 0.211%, C[C@@H]1CN([C@@H](C)CO)C(=O)c2c(c3ccccc3n2C)-c2ccccc2CO[C@@H]1CN(C)Cc1cccc2c1OCCCO2 -11.8%, C[C@@H]1CN([C@H](C)CO)C(=O)c2cc(-c3ccc(F)cc3)cnc2O[C@H]1CN(C)C(=O)Cc1ccccn1 -17.1%, COc1ccc(S(=O)(=O)N(C)C[C@@H]2OCCCC[C@@H](C)Oc3ccc(NC(=O)Nc4ccc(C(F)(F)F)cc4)cc3C(=O)N([C@@H](C)CO)C[C@@H]2C)cc1 10.5%, C[C@@H]1CN([C@H](C)CO)C(=O)c2cc(Br)cnc2O[C@@H]1CN(C)Cc1cncnc1 -2.29% [at 13.5 µM], C[C@@H]1CN([C@@H](C)CO)C(=O)c2cc(NC(=O)CCN3CCOCC3)ccc2O[C@H]1CN(C)Cc1ccc(C(F)(F)F)cc1 -9.07%, COc1ccc(S(=O)(=O)N(C)C[C@H]2OCCCC[C@H](C)Oc3ccc(NS(=O)(=O)c4ccc(C)cc4)cc3C(=O)N([C@@H](C)CO)C[C@@H]2C)cc1 -19.4%, C[C@@H]1CN([C@H](C)CO)C(=O)c2cc(C#CCN(C)C)cnc2O[C@H]1CN(C)Cc1ccncc1 11.4%, C[C@H]1CN([C@@H](C)CO)S(=O)(=O)c2ccc(C#Cc3cccc(F)c3)cc2O[C@H]1CN(C)S(=O)(=O)c1ccccc1F 1.08%, CC(C)NC(=O)N1[C@H](CN(C)C(=O)c2ccccc2)[C@@H](c2ccccc2)[C@@H]1CO -19.9%, Cc1ccc(S(=O)(=O)N(C)C[C@@H]2OCc3ccccc3-c3c(n(C)c4ccccc34)C(=O)N([C@H](C)CO)C[C@@H]2C)cc1 -22% [at 16 µM]

— PubChem BioAssay AID720597 (Broad Institute, 2013)
